These results are taken from PubChem BioAssay (Tox21).

Experiment [1] in a line: qHTS assay to identify small molecule antagonists of the thyroid receptor (TR) signaling pathway - cell viability counter screen (AID 743064). Note: nearly all actives have a fitted effect of over 50% in size. Note: potency is the fitted concentration of half-maximal effect. The gist of the method: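 GH3.TRE-Luc rat pituitary cells dosed after 4 hr plating, co-stimulated with T3 at 1 nM final, incubated 23.5 h at 37 C. Viability measured in the same wells by CellTiter-Fluor fluorescence after 30 min further at 37 C.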
A general note: qHTS replaces the single test concentration by a dilution series.

The nature of experiment [2]: qHTS assay to identify small molecule antagonists of the thyroid receptor (TR) signaling pathway (AID 743065). Note: potency is the fitted concentration of half-maximal effect; nearly all actives have a fitted effect of over 55% in size. The gist of the method: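 GH3.TRE-Luc rat pituitary cells (two TREs driving luciferase) were dosed with compound, then stimulated with 1 nM T3 (final) for 23.5 h at 37 C. ONE-Glo luminescence was the read-out, with CellTiter-Fluor fluorescence as the cytotoxicity counter-screen.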

Experiment [3] in a line: qHTS assay to identify small molecule antagonists of the estrogen receptor alpha (ER-alpha) signaling pathway - cell viability counter screen (AID 743074; calls by dose curve;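 note: HEK293 cells carrying ER-alpha-UAS-bla reporter stimulated with 17beta-estradiol; % is set by controls: 0 for no effect and ±100 for the full control effect; nearly all actives have a fitted effect of over 45% in size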).
For experiment [4], the target named is Estrogen receptor (Homo sapiens) (UniProt P03372). Kind of experiment: qHTS assay to identify small molecule agonists of the estrogen receptor alpha (ER-alpha) signaling pathway (AID 743075; calls by dose curve;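 note: HEK293 GripTite cells with ER-alpha and UAS-driven beta-lactamase reporter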; note: potency is the fitted concentration of half-maximal effect).
Estrogen receptor (Homo sapiens), sequence (P03372 whole entry, looked up): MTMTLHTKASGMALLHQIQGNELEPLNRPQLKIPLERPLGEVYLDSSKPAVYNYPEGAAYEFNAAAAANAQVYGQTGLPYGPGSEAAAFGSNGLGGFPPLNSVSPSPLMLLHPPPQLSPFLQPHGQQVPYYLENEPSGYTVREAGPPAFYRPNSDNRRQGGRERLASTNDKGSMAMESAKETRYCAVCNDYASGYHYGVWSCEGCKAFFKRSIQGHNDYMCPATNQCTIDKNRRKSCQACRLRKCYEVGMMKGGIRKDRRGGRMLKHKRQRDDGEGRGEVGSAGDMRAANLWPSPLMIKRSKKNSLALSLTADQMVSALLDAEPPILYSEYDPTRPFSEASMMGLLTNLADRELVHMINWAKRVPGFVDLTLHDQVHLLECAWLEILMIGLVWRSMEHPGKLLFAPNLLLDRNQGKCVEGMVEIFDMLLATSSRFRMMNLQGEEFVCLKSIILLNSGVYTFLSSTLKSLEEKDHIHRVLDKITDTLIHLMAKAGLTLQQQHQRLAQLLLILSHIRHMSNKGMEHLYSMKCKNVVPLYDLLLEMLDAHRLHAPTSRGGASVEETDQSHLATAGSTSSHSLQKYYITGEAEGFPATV
For experiment [5] the target is unchanged. As to the kind of experiment: qHTS assay to identify small molecule agonists of the estrogen receptor alpha (ER-alpha) signaling pathway using the BG1 cell line (AID 743079). Note: % is set by controls: 0 for no effect and ±100 for the full control effect; nearly all actives have a fitted effect of over 20% in size. As to conditions: BG1Luc4E2 cells, ERE-luciferase agonist, 22 h; activation: at 70.3 µM (top of the series).
A further experiment concerns the target Aromatase (Homo sapiens) (UniProt P11511). Kind of experiment: qHTS assay to identify aromatase inhibitors (AID 743083). Note: nearly all actives have a fitted effect of over 55% in size. Note: potency is the fitted concentration of half-maximal effect.
The nature of experiment [6]: qHTS assay to identify aromatase inhibitors - cell viability counter screen (AID 743084).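 Note: cells stimulated with testosterone during compound exposure; % is set by controls: 0 for no effect and ±100 for the full control effect; nearly all actives have a fitted effect of over 55% in size.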
Experiment [7] deals with Aryl hydrocarbon receptor (Homo sapiens) (UniProt P35869). As to the kind of experiment: qHTS assay to identify small molecule that activate the aryl hydrocarbon receptor (AhR) signaling pathway (AID 743085). Note: nearly all actives have a fitted effect of over 15% in size. Note: potency is the fitted concentration of half-maximal effect. The gist of the method:
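HepG2 cells stably carrying a 20-DRE firefly luciferase reporter (HG2L7.5c1) treated with compound for 24 hr at 37C. Luciferase read by ONE-Glo luminescence, with CellTiter-Fluor viability read first.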

For experiment [8], the target named is Peroxisome proliferator-activated receptor gamma (Homo sapiens) (UniProt P37231). As to the kind of experiment: qHTS assay to identify small molecule agonists of the peroxisome proliferator-activated receptor gamma (PPARg) signaling pathway (AID 743094; active = well fitted activation curve with a large enough effect in the signal ratio in the repeat runs, not every such curve was filed as active; inconclusive = weak or mixed curves, or effect the other way; inactive = no such curve, though single readings can be large or run the other way; the % refers to the signal ratio; note: % is set by controls: 0 for no effect and ±100 for the full control effect). The gist of the method: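 Following 5 h plating at 37C, PPARg-bla HEK293H cells receive compound or DMSO for 17 h; fluorescence intensity is recorded after LiveBLAzer B/G loading for 1 h at room temperature.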
Peroxisome proliferator-activated receptor gamma (Homo sapiens), sequence (P37231 whole entry, looked up): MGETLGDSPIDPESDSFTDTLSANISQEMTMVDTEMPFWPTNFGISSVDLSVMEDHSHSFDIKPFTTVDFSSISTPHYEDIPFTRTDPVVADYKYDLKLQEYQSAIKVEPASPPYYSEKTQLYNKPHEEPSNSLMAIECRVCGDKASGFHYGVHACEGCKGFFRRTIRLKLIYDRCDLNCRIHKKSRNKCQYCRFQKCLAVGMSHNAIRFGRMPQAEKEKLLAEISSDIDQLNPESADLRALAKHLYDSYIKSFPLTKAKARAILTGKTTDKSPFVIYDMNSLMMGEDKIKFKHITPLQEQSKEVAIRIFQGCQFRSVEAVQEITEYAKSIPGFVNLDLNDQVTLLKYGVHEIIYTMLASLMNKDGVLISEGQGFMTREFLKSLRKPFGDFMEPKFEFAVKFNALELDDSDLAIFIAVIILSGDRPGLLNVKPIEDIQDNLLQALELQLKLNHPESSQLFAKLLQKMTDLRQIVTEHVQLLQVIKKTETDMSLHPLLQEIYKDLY

Experiment [9] is described as follows: qHTS assay to identify small molecule antagonists of the peroxisome proliferator-activated receptor gamma (PPARg) signaling pathway - cell viability counter screen (AID 743194). Note: % is set by controls: 0 for no effect and ±100 for the full control effect; nearly all actives have a fitted effect of over 55% in size. As to conditions: Potency: co-treated with 50 nM rosiglitazone unless noted. The gist of the method: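 Cytotoxicity counter screen in PPARg-bla HEK293H cells, same wells as reporter assay. Compounds plus 50 nM rosiglitazone (final) for 17 h at 37 C, then viability read by CellTiter-Glo luminescence.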

Experiment [10] in a line: qHTS assay for small molecule agonists of the antioxidant response element (ARE) signaling pathway (AID 743202; active = well fitted activation curve with a large enough effect in the signal ratio in the repeat runs, not every such curve was filed as active; inconclusive = weak or mixed curves, or effect the other way; inactive = no such curve, though single readings can be large or run the other way; the % refers to the signal ratio; note: potency is the fitted concentration of half-maximal effect). The gist of the method:
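Agonist mode reporter screen: HepG2 cells with ARE-controlled beta-lactamase are incubated with test compounds for 16 h at 37 C, and beta-lactamase activity is measured as fluorescence of cleaved B/G FRET substrate.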

A short description of experiment [11]: qHTS assay for small molecule agonists of the antioxidant response element (ARE) signaling pathway - cell viability counter screen (AID 743203; calls by dose curve). The gist of the method:
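Compounds in DMSO were pinned onto ARE-bla HepG2 cells plated 5 hrs earlier at 2,000 cells/well. Sixteen hours later at 37C/5% CO2, CellTiter-Glo was added and luminescence measured after 30 min at room temperature.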

The nature of experiment [12]: qHTS assay for small molecule activators of the heat shock response signaling pathway - cell viability counter screen (AID 743209). Note: % is set by controls: 0 for no effect and ±100 for the full control effect; nearly all actives have a fitted effect of over 50% in size. The gist of the method:
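Counter screen for cytotoxicity in HeLa HSE-bla reporter cells. Treatment was 5 h at 37 C; viability was detected by luminescent ATP assay (CellTiter-Glo) in the same wells as the beta-lactamase read.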

Experiment [13] in a line: qHTS assay for small molecule activators of the heat shock response signaling pathway (AID 743210; active = well fitted activation curve with a large enough effect in the signal ratio in the repeat runs, with a control signal flat, not every such curve was filed as active; inconclusive = weak or mixed curves; the % refers to the signal ratio;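 note: HeLa cells with beta-lactamase reporter driven by heat shock elements; % is set by controls: 0 for no effect and ±100 for the full control effect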). Summed up:
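Quantitative high-throughput format using an engineered HeLa line in which heat shock response elements drive beta-lactamase; after 5 h with compound, cells received a B/G FRET substrate and fluorescence was read.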

The test system of experiment [14] is thyroid hormone receptor (rat, GH3 cells). As to the kind of experiment: qHTS assay to identify small molecule agonists of the thyroid receptor (TR) signaling pathway (AID 743066; calls by dose curve; note: % is set by controls: 0 for no effect and ±100 for the full control effect).
Experiment [15] in a line: qHTS assay to identify small molecule antagonists of the estrogen receptor alpha (ER-alpha) signaling pathway using the BG1 cell line - cell viability counter screen (AID 743081).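 Note: compound given together with 17beta-estradiol as the ER stimulus; % is set by controls: 0 for no effect and ±100 for the full control effect; nearly all actives have a fitted effect of over 45% in size.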
Experiment [16] is described as follows: qHTS assay to identify small molecule that activate the aryl hydrocarbon receptor (AhR) signaling pathway - cell viability counter screen (AID 743086).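 Note: HepG2 liver cells carrying the AhR DRE luciferase reporter; % is set by controls: 0 for no effect and ±100 for the full control effect; nearly all actives have a fitted effect of over 45% in size.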 The gist of the method: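 HepG2-AhR-luc (HG2L7.5c1) cells, 4000/well, treated 24 h at 37 C with compound; viability measured as CellTiter-Fluor fluorescence after 30 min in the same wells as the luciferase read.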

Experiment [17] in a line: qHTS assay to identify small molecule antagonists of the estrogen receptor alpha (ER-alpha) signaling pathway using the BG1 cell line (AID 743080; calls by dose curve;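 note: BG1 cells stimulated with 17beta-estradiol alongside compound; nearly all actives have a fitted effect of over 25% in size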; note: potency is the fitted concentration of half-maximal effect). The gist of the method:
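Quantitative HTS on the Tox21 10K library: BG1 cells with endogenous ER-alpha and ERE-luciferase reporter, 17beta-estradiol stimulation, 21.5 h compound exposure, luminescence endpoint with parallel fluorescence cytotoxicity counter-read.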

For experiment [18], the target named is Peroxisome proliferator-activated receptor gamma (Homo sapiens) (UniProt P37231). As to the kind of experiment: qHTS assay to identify small molecule antagonists of the peroxisome proliferator-activated receptor gamma (PPARg) signaling pathway (AID 743191; calls by dose curve; note: % is set by controls: 0 for no effect and ±100 for the full control effect; nearly all actives have a fitted effect of over 30% in size). The gist of the method:
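GeneBLAzer PPARg UAS-bla HEK293H cells, 5 h post-plating, exposed to compounds 17 h at 37C. LiveBLAzer B/G FRET substrate added for 1 h at room temperature; beta-lactamase reporter read by fluorescence intensity.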

Experiment [19] addresses Estrogen receptor (Homo sapiens) (UniProt P03372). Kind of experiment: qHTS assay to identify small molecule antagonists of the estrogen receptor alpha (ER-alpha) signaling pathway (AID 743069; active = well fitted curve in the direction sought with a large enough effect in the signal ratio in the repeat runs, not every such curve was filed as active; inconclusive = weak or mixed curves, or effect the other way; inactive = no such curve, though single readings can be large or run the other way; the % refers to the signal ratio; note: % is set by controls: 0 for no effect and ±100 for the full control effect). Summed up:
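Reporter cells (ER-alpha-bla, HEK293 background) are conditioned overnight in stripped-serum medium (2% charcoal-stripped FBS). Compound and 17beta-estradiol exposure runs 18 hr at 37C, 5% CO2.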

A number with no mark means an inactive call. Activity calls are given as the source filed them. Unless noted, calls come from the whole dose curve; as a rule, active = well fitted curve in the direction sought with a large enough effect in the repeat runs; inconclusive = weak or mixed curves; inactive = no such curve, though single readings can be large; an effect the other way counts as inactive or inconclusive.

Aromatase (Homo sapiens), sequence (P11511 whole entry, looked up): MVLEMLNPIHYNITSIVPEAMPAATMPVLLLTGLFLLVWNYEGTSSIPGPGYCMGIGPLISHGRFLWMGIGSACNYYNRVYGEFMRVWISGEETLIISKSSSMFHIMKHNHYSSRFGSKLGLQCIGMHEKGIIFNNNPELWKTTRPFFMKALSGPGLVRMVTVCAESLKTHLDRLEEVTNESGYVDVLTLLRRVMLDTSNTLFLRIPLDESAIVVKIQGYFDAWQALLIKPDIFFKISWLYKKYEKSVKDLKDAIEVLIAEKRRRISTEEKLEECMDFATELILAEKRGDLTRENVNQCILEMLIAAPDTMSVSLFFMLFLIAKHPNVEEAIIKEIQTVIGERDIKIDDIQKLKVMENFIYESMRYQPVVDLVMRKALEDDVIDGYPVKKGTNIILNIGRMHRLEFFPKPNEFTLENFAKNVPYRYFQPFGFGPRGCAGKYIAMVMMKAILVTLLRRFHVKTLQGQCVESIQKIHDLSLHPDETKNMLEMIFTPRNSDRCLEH
Aryl hydrocarbon receptor (Homo sapiens), sequence (P35869 whole entry, looked up): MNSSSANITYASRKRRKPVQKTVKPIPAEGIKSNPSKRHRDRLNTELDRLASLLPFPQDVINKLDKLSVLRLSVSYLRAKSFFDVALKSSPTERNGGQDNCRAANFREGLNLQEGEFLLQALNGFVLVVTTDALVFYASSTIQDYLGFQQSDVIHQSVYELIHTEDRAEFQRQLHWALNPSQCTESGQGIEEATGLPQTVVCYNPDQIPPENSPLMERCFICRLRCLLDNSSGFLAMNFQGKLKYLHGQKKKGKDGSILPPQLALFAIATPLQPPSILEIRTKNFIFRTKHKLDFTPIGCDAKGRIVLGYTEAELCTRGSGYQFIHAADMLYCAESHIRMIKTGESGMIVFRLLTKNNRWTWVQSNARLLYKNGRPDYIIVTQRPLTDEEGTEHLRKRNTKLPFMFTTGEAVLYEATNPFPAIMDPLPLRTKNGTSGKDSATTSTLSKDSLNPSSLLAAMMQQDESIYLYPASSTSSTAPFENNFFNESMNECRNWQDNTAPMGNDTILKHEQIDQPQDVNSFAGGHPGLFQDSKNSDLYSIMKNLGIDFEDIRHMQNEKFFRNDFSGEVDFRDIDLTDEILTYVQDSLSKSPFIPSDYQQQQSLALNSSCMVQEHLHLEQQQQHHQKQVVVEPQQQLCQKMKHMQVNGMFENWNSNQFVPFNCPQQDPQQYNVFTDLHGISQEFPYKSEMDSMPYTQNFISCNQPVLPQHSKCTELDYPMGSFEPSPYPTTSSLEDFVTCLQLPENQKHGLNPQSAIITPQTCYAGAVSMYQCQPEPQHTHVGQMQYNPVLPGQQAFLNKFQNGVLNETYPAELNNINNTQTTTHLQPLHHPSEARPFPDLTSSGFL

Turning to `CN1CCc2cc(Cl)c(O)cc2[C@H]2c3ccccc3CC[C@@H]21`, the Potency in experiment [1] and in experiment [2] was 13.3 µM (active) in each case. For the same compound, the Potency result (in experiment [3]; in experiment [4]; in [5]; in the experiment with Aromatase (Homo sapiens); in [6]; in experiment [7]) was “inactive” in each case. The Potency entry in experiment [8], in [9], in experiment [10], in [11], in experiment [12] and in experiment [13] was “inactive” in each case.
With `CC(=O)O.CC(=O)O.CC(=O)O.CC(=O)O.CC(=O)O.CC(=O)O.CC(=O)O.O.O.[Cr].[Cr].[Cr]`, the Potency entry (in experiment [1]; in experiment [14]; in experiment [3]; in [15]; with Aromatase (Homo sapiens); in [6]) was “inactive” in each case. In addition, the Potency entry in [7], in [16], in [9], in experiment [11] and in experiment [12] was “inactive” each time.
`Oc1cc(Cl)cc(Cl)c1`: the Potency entry in experiment [1], in experiment [14], in experiment [3], in [4], in experiment [5] and in experiment [17] was “inactive” each time. Further, the Potency entry in [15], in experiment [6], in experiment [7], in experiment [16], in experiment [8] and in experiment [18] was “inactive” throughout. The Potency entry in experiment [11] and in experiment [13] was “inactive” each time.
For `O=[N+]([O-])c1cccc2cccc([N+](=O)[O-])c12`, the Potency result in experiment [1], in [14], in experiment [3], in experiment [15], in [6] and in experiment [16] was “inactive” throughout. Also, the Potency entry in [9] and in [12] was “inactive” throughout. Besides, the Potency in [10] is 9.73 µM (active).
Take `CCOP(=S)(OCC)Oc1cc(C)nc(N(CC)CC)n1`: the Potency result in experiment [1], in experiment [14], in experiment [4], in experiment [15], in experiment [6] and in [16] was “inactive” each time. Further, the Potency result in [8], in experiment [9], in [11] and in experiment [12] was “inactive” throughout. In addition, the Potency in experiment [17] is 34.4 µM (active); in experiment [7] it was 2.73 µM (active).
As to `COC(=O)N(OC)c1ccccc1COc1ccn(-c2ccc(Cl)cc2)n1`, the Potency in [1] is 61.1 µM (active); in [2], 0.137 µM (active); in experiment [4] it was 0.275 µM [inconclusive] (active); in experiment [17], 0.77 µM (active); in the experiment with Aromatase (Homo sapiens), 61.1 µM (active); in [10], 0.433 µM (active). Moreover, the Potency entry in experiment [7], in experiment [16], in experiment [8] and in experiment [12] was “inactive” throughout.
As for `CN`, the Potency result (in experiment [1]; in [14]; in experiment [3]; in experiment [15]; with Aromatase (Homo sapiens); in [6]) was “inactive” throughout. The Potency entry in experiment [7], in [16], in [9] and in experiment [11] was “inactive” throughout.
Turning to `CC(=O)[O-].CC(=O)[O-].CC(=O)[O-].[Sb+3]`, the activity change, negative = cytotoxic in [1] was 15.9% [at 8.44 µM]. Moreover, the activation in [14] is 0.26% [at 8.08 µM]; in [7], 0.374% [at 8.47 µM]; in [10], -8.79% [at 8.36 µM]. The activity, negative = cytotoxicity in experiment [3] is 16.3% [at 6.72 µM]. Further, the activity change, negative = cytotoxicity in experiment [15] was 10.6% [at 8.47 µM]; in experiment [6], 6.01% [at 8.47 µM]; in experiment [9], -5.68% [at 5.95 µM, co-treated with 50 nM rosiglitazone]. The activity, negative = inhibition in the experiment with Aromatase (Homo sapiens) was 2.18% [at 8.47 µM]. The viability change, negative = cytotoxic is 5.29% [at 8.47 µM] in [16] and -9.94% [at 8.36 µM] in [11].
Turning to `CC(=O)C(Cl)C(=O)N(C)C` (centres undefined), the Potency result in experiment [1], in experiment [14], in experiment [19], in [3], in experiment [4] and in experiment [5] was “inactive” in each case. Further, the Potency result (in experiment [17]; in [15]; in the experiment with Aromatase (Homo sapiens); in [6]; in [7]; in experiment [16]) was “inactive” each time. In experiment [12], the Potency entry is “inactive”.
